RGS7-Gao = regulators of human RGS7-Galphao interaction | P09471 | Multiplexed bead flow cytometry, RGS7-Galphao binding; actives lie on both sides | binding response (% of control), % at 10 µM | actives 0.35% (n = 220,000) | AID 1439; in the data active = binding response below about 49% or above about 150%; inconclusive = no clear call, values can overlap the other calls; inactive = in between;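 note: fluorescent Galphao held in activated GDP-AlF4 state binding bead-coupled RGS7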
Target sequence (P09471 whole entry, looked up): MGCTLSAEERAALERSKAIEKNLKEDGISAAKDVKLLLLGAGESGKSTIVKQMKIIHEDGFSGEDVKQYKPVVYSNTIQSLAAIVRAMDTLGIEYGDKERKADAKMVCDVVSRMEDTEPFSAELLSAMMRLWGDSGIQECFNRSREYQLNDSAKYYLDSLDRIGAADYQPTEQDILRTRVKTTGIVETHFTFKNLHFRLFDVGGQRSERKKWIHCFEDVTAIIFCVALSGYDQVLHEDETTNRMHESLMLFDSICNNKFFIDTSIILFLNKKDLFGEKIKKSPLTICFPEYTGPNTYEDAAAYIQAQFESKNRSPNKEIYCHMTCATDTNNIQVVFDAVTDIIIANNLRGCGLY
RGS16-Gao HTS = regulators of human RGS16-Galphao interaction; O15492+P09471; bead-based flow cytometry RGS16-Galphao binding, fluorescence; actives lie on both sides; binding response (% of control), % at 10 µM; actives 0.38% (n = 220,000); AID 1441; call rule not given here;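 note: Galphao activated by GDP with aluminum fluoride before binding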
Target sequence (O15492 whole entry, looked up): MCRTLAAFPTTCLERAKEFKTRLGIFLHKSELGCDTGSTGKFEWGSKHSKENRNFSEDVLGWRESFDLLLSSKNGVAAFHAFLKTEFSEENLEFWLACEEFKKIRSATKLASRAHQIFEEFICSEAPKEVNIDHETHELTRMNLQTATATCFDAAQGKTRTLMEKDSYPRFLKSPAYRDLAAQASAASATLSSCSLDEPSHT
Target sequence (P09471 whole entry, looked up): as the sequence (P09471 whole entry, looked up) above
Avidin bead fluor = compound fluoresces at 488/530 nm on avidin beads; compound fluorescence 488/530 nm, flow cytometry; hits give high values; actives 0.38% (n = 220,000); fluorescence (KMESF) at 10 µM; AID 1775; in the data active = fluorescence above about 47
RGS4-Gao reg = human RGS4-Galphao interaction regulation; P09471; Multiplexed bead flow cytometry, RGS4-Galphao binding; actives lie on both sides; binding response (% of control), % at 10 µM; actives 0.33% (n = 220,000); AID 1415; in the data active = binding response below about 49% or above about 150%; inactive = in between;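 note: fluorescent Galphao activated with aluminum fluoride binding bead-coupled RGS4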
GSH bead fluor = compound fluoresces at 488/530 nm on GSH beads; GSH beads flow cytometry, compound fluorescence 488/530 nm; hits give high values; fluorescence (KMESF) at 10 µM; actives 0.25% (n = 190,000); in the data active = fluorescence above about 89;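 note: glutathione beads carrying GST-tagged Bcl family fusion proteins plus one bare bead set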
RGS8-Gao reg = modulates binding of RGS8 to human Galphao; multiplexed bead flow cytometry; actives lie on both sides; response (percent of control binding), % at 10 µM; actives 0.34% (n = 220,000); in the data active = response below about 60% or above about 140%; inactive = in between;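 note: Galphao activated as the GDP aluminium fluoride complex binding bead-coupled RGS8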
Large screens that a line does not name were inactive; [ ] = remark or other dose. In the library only some 1.2% were active in any assay of this set; here they are far more common.

CCOc1ccc(NC(=O)COC(=O)CCS(=O)(=O)c2ccc(C)cc2)cc1	none
O=C1C(c2ccnc3ccccc23)=C(O)c2ccccc21	GSH bead fluor 128
CCC1(CC)C(=O)NC(=O)NC1=NCCc1ccc(O)cc1	Avidin bead fluor 75
Cc1ccc(S(=O)(=O)Nc2ccccc2C=Nc2cccc(C)c2C)cc1	none
CCOC(=O)c1[nH]c2ccccc2c1NC(=O)CCN1CCN(C(=O)OCC)CC1	Avidin bead fluor 132
Cc1ccc(NC(=O)c2ccccc2CCc2ccccc2)c(C)c1	Avidin bead fluor 56
CCc1cccc(CC)c1NC(=O)COC(=O)CC1c2ccccc2CCN1S(=O)(=O)c1ccccc1 (configuration not stated)	Avidin bead fluor 78
CN(C)CCNC(=S)Nc1cccc(Cl)c1	RGS7-Gao 14, RGS16-Gao HTS 0.9, RGS4-Gao reg 22, RGS8-Gao reg 12
CCc1cc2c(=O)[nH]c(COC)nc2s1	none
CC1(CCc2ccccc2)NC(=O)N(CC(=O)N2CC(=O)Nc3ccccc32)C1=O (configuration not stated)	RGS7-Gao inconclusive (no result: GSH bead fluor)
COc1ccc(C2NC(=S)N3C(c4ccc(OC)cc4)NC(=S)N23)cc1 (configuration not stated)	GSH bead fluor 266
CC(=O)Nc1ccc2c(c1)C(=O)c1ccccc1C2=O	Avidin bead fluor 59
O=C(CCCCn1c(=O)[nH]c2ccccc2c1=O)NCCc1c[nH]c2ccccc12	none
COc1cccc(C(=O)c2c[nH]c(C(=O)NCc3ccco3)c2)c1	none
CCOC(=O)c1nc(-c2ccccc2)sc1C(C)=O	RGS7-Gao inconclusive (no result: GSH bead fluor)
Cc1sc(NC(=O)c2ccco2)c(CN2CCN(Cc3ccccc3)CC2)c1C	RGS7-Gao inconclusive
COC(=O)c1nc(N)sc1C	none
CCOC(=O)Nc1c(C(=O)OC)[nH]c2cccc(OC)c12	Avidin bead fluor 57
CCCn1c2c(c(O)c(C(=O)NCc3ccccc3)c1=O)CCCC2	Avidin bead fluor 54
COc1ccc(Cc2noc(CN(C)CCN3CCc4ccccc4C3)n2)cc1OC	none
CCCc1nccn1S(=O)(=O)c1cc(OC)ccc1OC	GSH bead fluor 249
CN1C(=O)c2ccccc2Sc2ccc(NC(=O)NC3CC3)cc21	Avidin bead fluor 92
CN(CCO)C(=O)c1cccc2c1-c1ccccc1C2=O	GSH bead fluor 259
O=C(NCc1ccccc1)c1c[nH]c2cc3c(cc2c1=O)OCCO3	GSH bead fluor 89
CCc1ccccc1N1CC23C=CC(O2)C(C(=O)OCC(C)C)C3C1=O (configuration not stated)	Avidin bead fluor 56
Cc1c(N=Cc2ccc[nH]2)c(=O)n(-c2ccccc2)n1C	Avidin bead fluor 56
CCc1nccn1S(=O)(=O)c1cc(Br)ccc1OC	none
CC(=O)C1=C(C)N2CCN=C2S1	RGS7-Gao inconclusive (no result: GSH bead fluor)
ClCC1=Nc2cccc3cccc(c23)N1	RGS7-Gao inconclusive (no result: GSH bead fluor)
CCCSC1=N/C(=C\c2ccc3c(c2)OCO3)C(=O)S1	Avidin bead fluor 60
COc1ccc(NC(=O)CSc2ccc3c4c(cccc24)C(=O)c2ccccc2-3)cc1	Avidin bead fluor 49
CCCCn1c(=O)nc2n(-c3ccc(Cl)cc3)c3ccccc3cc-2c1=O	none
CCN(CC)CCSc1nnc2c3ccccc3n(Cc3ccccc3)c2n1	RGS7-Gao inconclusive (no result: GSH bead fluor)
Clc1cccc(-c2cc3nc4c(c(N5CCN(c6cnccn6)CC5)n3n2)CCCC4)c1	GSH bead fluor 104
O=C(NC(=O)N1CCN(c2ccc([N+](=O)[O-])cn2)CC1)c1c(Cl)cccc1Cl	RGS7-Gao inconclusive, Avidin bead fluor 49 (no result: GSH bead fluor)
CCOC(=O)c1ccc(S(=O)(=O)N2CCN(S(=O)(=O)CC)CC2)cc1	none
COCCNC(=O)C1c2ccccc2C(=O)N(CCOC)C1c1ccc(F)cc1 (configuration not stated)	Avidin bead fluor 48
CN(C)c1nc(/C=C(\C#N)C(N)=O)c(Cl)n1-c1ccc(F)cc1	RGS7-Gao inconclusive
CCCn1nc2cc(C(=O)NCCCCc3ccccc3)ccc2c1OCC	Avidin bead fluor 52
Cc1ccc(Nc2c3c(nc4ncnn24)CCC3)cc1	Avidin bead fluor 82
CSc1nnc(C)c(=O)n1COC(=O)c1cc(Cl)ccc1[N+](=O)[O-]	RGS7-Gao inconclusive
O=C1CN(C(=O)c2ccccn2)c2ccccc2N1	GSH bead fluor 229
COc1ccc(OC)c(C2C=C(c3ccc(C)c(C)c3)Nc3nnnn32)c1 (configuration not stated)	Avidin bead fluor 51
COC(=O)c1c(NC(=O)CSc2nnc(-c3ccco3)n2Cc2ccccc2)sc(C)c1C	GSH bead fluor 268
CCOC(=O)c1cc(C#N)c(C)nc1N(CC)CC	RGS7-Gao inconclusive (no result: GSH bead fluor)
Cn1cnc2c(=O)[nH]cc([N+](=O)[O-])c21	Avidin bead fluor 62
CCOc1ccc2nc3c(cc2c1)CN(CCOC)C(=NC)S3	GSH bead fluor 114
O=S(=O)(/C=C/c1ccccc1)N1CCN(Cc2ccccc2)CC1	none
Cc1cccc(S(=O)(=O)NCCC(=O)OC(C)C(=O)NC(=O)NC2CCCCC2)c1 (configuration not stated)	GSH bead fluor 258
S=C1COC(c2ccccc2)N1c1ccccc1 (configuration not stated)	GSH bead fluor 142
COc1ccc(NC(=S)N2CCN(CCN3C(=O)c4cccc5cccc(c45)C3=O)CC2)cc1	RGS7-Gao inconclusive
CC/C(O)=C1\C(=O)CCCC1=NCc1nc2ccccc2[nH]1	none
CC(C)C(OC(=O)c1cc2sccc2n1C)C(=O)NCC1CCCO1 (configuration not stated)	GSH bead fluor 254
CN(Cc1cc(=O)[nH]c2ccccc12)C(=O)c1ccccc1	GSH bead fluor 271
CCCCCCn1c(SCC(=O)c2c(N)n(C)c(=O)n(C)c2=O)nc2ccccc21	none
CCCc1nnc(NC(=O)c2ccncc2)s1	GSH bead fluor 239
Cc1ccc(NC(=O)Nc2cnccn2)cc1Cl	none
CCCCOC(=O)C1[C@H]2C(=O)N(c3ccccc3CC)C[C@]23C=C[C@H]1O3 (some centres not stated)	none
O=C(NNc1cc(Cl)ccc1Cl)C1CCC1	RGS7-Gao inconclusive (no result: GSH bead fluor)
O=C(COc1ccc(Cl)cc1Cl)N/N=C/c1ccc(OC2OC(CO)C(O)C(O)C2O)cc1 (configuration not stated)	RGS7-Gao inconclusive (no result: GSH bead fluor)
CCOC(=O)c1cn(CC2CC2)c2cc(F)c(F)cc2c1=O	Avidin bead fluor 54
COc1ccc2c(c1)CCC(C)N2C(=O)C(=O)c1c[nH]c2ccccc12 (configuration not stated)	RGS7-Gao inconclusive (no result: GSH bead fluor)
COC(=O)/C(=C(/F)Sc1cc(C)c(O)c(C)c1)C(F)(F)F	none
CC1Cc2ccccc2N1C(=O)CCS(=O)(=O)c1cccs1 (configuration not stated)	RGS7-Gao 322.5[activator], Avidin bead fluor 125, RGS4-Gao reg 222.1[activator], GSH bead fluor 150, RGS8-Gao reg 147.7[activator]
O=C(Nc1ccc(F)cc1)NC1(C(=O)NCc2cccs2)CCCCC1	none
O=C(CN1C(=O)c2ccccc2S1(=O)=O)NCCC1=CCCCC1	GSH bead fluor 117
